Screening results deposited in PubChem BioAssay by National Center for Advancing Translational Sciences (NCATS).
HCV inhibitor: HCV inhibition | Huh7.5.1 HCVcc-Cre infection, luciferase reporter, 44 h | 340,000 tested, 3.4% active | AID 651820 | Potency, µM (top dose mostly 41.8 µM), inactives show top-dose activity change, negative = inhibition, most hits filed as inhibitors; further: potency means the concentration at half of the fitted maximal effect
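Seed cells (1,000/well) for 4 h; treat with compound and infect with HCVcc-Cre, moi about 0.5. Incubate 44 h, then detect luciferase activity.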
Sm TGR block: S. mansoni TGR enzyme inhibition; Potency, µM (highest dose often 114 µM), inactives show at the highest dose activity change, negative = inhibition, actives largely listed as inhibitors; 360,000 tested, 3% active; purified TGR, DTNB reduction, TNB absorbance 405 nm; further: potency means the concentration at half of the fitted maximal effect; nearly all actives have a fitted effect of over 60% in size
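First, TGR (20 nM dispensed) and NADPH were mixed with compound. Second, a 15 min room-temperature incubation followed. Third, further NADPH and then DTNB were added to start the reaction. Finally, TNB absorbance was monitored kinetically.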
VACV mCherry inh: inhibitors of vaccinia virus infection (mCherry reporter signal); 310,000 tested, 0.63% active; Potency, µM (series often up to 36.5 µM), for the others: at the highest dose activity change, negative = inhibition, most hits filed as inhibitors; AID 720579; Vaccinia virus mCherry reporter infection, fluorescence; calls by dose curve; tested in A549 cells; further: potency means the concentration at half of the fitted maximal effect; nearly all actives have a fitted effect of over 35% in size
FMDV inh: blocks foot and mouth disease virus; AID 1159524; 410,000 tested, 1.2% active; Potency, µM (titrated, usually from 57.9 µM), inactives show top-dose activity change, negative = inhibition, actives largely listed as inhibitors; FMDV antiviral cell-based qHTS; calls by dose curve; tested in HEK293T cells; further: read-out not given here; potency means the concentration at half of the fitted maximal effect; nearly all actives have a fitted effect of over 45% in size
HCMV inh: blocks human cytomegalovirus replication | HFF cells, HCMV-luciferase reporter, 72 h; hits give low values | activity change, negative = inhibition, % at 57.5 µM | 410,000 tested, 4.5% active; in the data active means activity change below about -60%; inconclusive means no clear call, values can overlap the other calls; inactive means above about -39%
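After 16 h attachment at 37C, HFF cells received test compound and HCMV-luciferase (1 PFU/cell); reporter luminescence read 72 h later, data normalized against buffer-only and known inhibitor Salinomycin.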
VACV Venus inh: inhibitors of vaccinia virus (Venus reporter); Vaccinia virus Venus reporter expression, fluorescence; Potency, µM (series often up to 36.5 µM), without a hit: at the top dose activity change, negative = inhibition, most hits filed as inhibitors; AID 720580; 330,000 tested, 0.46% active; calls by dose curve; tested in A549 cells; further: potency means the concentration at half of the fitted maximal effect; nearly all actives have a fitted effect of over 30% in size
Active calls of the source: *; i = inactive; ? = inconclusive; . = no result shown; [ ] = dose if it differs, or a comment. Sampled rows, rich in hits. Any-hit rate of the full collection: about 9.3%. Unless noted, the call rests on the fitted dose curve; in most records, active means well fitted curve in the direction sought with a large enough effect; inconclusive means small, poorly fitted or top-dose-only effect, or another doubt; inactive means no such curve, though single readings can be large; an effect the other way counts as inactive or inconclusive. On the % scale 0 is the no-effect control and ±100 the full control effect.

SMILES	HCV inhibitor	Sm TGR block	VACV mCherry inh	FMDV inh	HCMV inh	VACV Venus inh
CN1C(=O)C2(N=c3ccccc3=N2)c2ccccc21	11.2µM*	0.0%	3.4%	5.3%	.	4.6%
CCOC(=O)c1ccc(S(=O)(=O)N2CCC(N3CCCCC3)CC2)cc1	-14.0%	17.9%	.	-20.1%	-11.0	.
c1nc(N2CCNCC2)c2cc(-c3ccoc3)ccc2n1	.	.	.	-11.8%	.	.
CCOc1ccc(NC(=O)Cn2nc(Cc3ccncc3)c3ccccc3c2=O)cc1	.	-12.4%	-10.7%	-12.9%	-17.9	-9.2%
Cc1[nH]c2ccccc2c1/C=N/NC(=O)C1CC1(c1ccccc1)c1ccccc1 (stereo not drawn)	?	-2.8%	?	39.8µM*	-20.8	11.2µM*
C/C(=N\NC(=O)c1cc2c(s1)CCC(C)C2)c1ccc[nH]1 (stereo not drawn)	0.8%	3.9%	.	51.7%	-16.3	.
Cc1ccc(-n2nnnc2Sc2nc([N+](=O)[O-])nn2C)c(C)c1	-9.2%	.	.	-15.8%	-70.1*	?
CN(C)C(=O)CN1C(=O)c2cccc3cccc1c23	1.7%	6.5%	.	8.5%	-3.1	.
O=c1[nH]/c(=C\c2ccc([N+](=O)[O-])cc2)c(=O)[nH]/c1=C\c1ccc([N+](=O)[O-])cc1	.	.	7.8%	.	.	-6.3%
COc1ccc(S(=O)(=O)Cc2ccccc2)cc1N	1.7%	-25.3%	.	15.3%	-33.8	.
O=S(=O)(NCC(c1cccs1)S(=O)(=O)c1ccccc1)c1ccccc1 (stereo not drawn)	.	0.316µM*	-19.2%	31.8%	26.8	-15.1%
O=C(COC(=O)Cc1ccccc1)Nc1ccc(SC(F)F)cc1	4.4%	-3.1%	.	-9.6%	11.6	.
CC(C)(C)OC(=O)N1CCC(c2c(C(=O)NCCN3CCC(Cc4ccccc4)CC3)cnn2-c2ccc(F)cc2)CC1	.	3.7%	?	-11.9%	-106.3*	?
CN(C)CCNC(=O)/C(=C/c1ccc(-c2ccc(Cl)cc2Cl)o1)NC(=O)c1ccccc1	10µM*	-14.3%	?	?	?	11.2µM*
CCCN1C(=O)c2cc(C(=O)Nc3cccc(C(C)=O)c3)ccc2C1Nc1cccc(C(C)=O)c1 (stereo not drawn)	?	-0.7%	.	?	7.5	.
Cc1cccc(C(=O)n2nc(-c3ccco3)nc2NCc2ccccc2)c1	.	35.5µM*	-9.6%	15.9%	32.2	-1.5%
CCn1c(-c2ccc(N)cc2)nc2ccccc21	10.3%	1.0%	i	15.6%	161.0	-14.4%
O=[N+]([O-])c1ccc(C=CC=Cc2ccccc2)cc1	.	.	-3.5%	62.2%	38.2	-1.2%
CCCc1c(-c2ccc(Cl)cc2)ncn1CCc1ccccc1OC	.	.	-21.8%	28.2µM*	-61.1*	-21.6%
CNC(=S)NCc1ccc2[nH]c(C)cc2c1	-1.6%	2.9%	.	-2.6%	-17.6	.
CC(C)(C)CC(C)(C)c1ccc(O)c(Cc2ccc(Cl)cc2Cl)c1	-19.2%	.	?	28.2µM*	-85.9*	?
COc1cc(/C=N/NC(=O)c2ccc(N(C)S(=O)(=O)c3ccccc3)cc2)cc(OC)c1OC	?	-2.6%	-11.8%	0.0%	-18.4	-20.4%
O=C(COc1ccccc1C(=O)Nc1ccccc1)Nc1ccccc1Br	.	.	-5.0%	.	.	-8.8%
CCN1C(=O)N/C(=C/c2cc(C)n(Cc3ccccc3)c2C)C1=O	10µM*	-5.9%	.	7.0%	?	.
Cc1c(CCC(=O)O)c(=O)n2c([nH]c3ccccc32)c1C#N	15.1%	4.6%	.	-8.3%	-17.2	.
SMILES	HCV inhibitor	Sm TGR block	VACV mCherry inh	FMDV inh	HCMV inh	VACV Venus inh
CC(=O)N(Cc1ccccc1)C(CC(=O)NCc1ccccc1)C(=O)O (stereo not drawn)	8.2%	.	-5.6%	-9.2%	-37.5	-10.5%
O=C(N/N=C/c1ccc([N+](=O)[O-])o1)c1ccc(NS(=O)(=O)c2cccs2)cc1	9.5%	35.5µM*	-14.3%	0.0%	-33.1	-24.0%
c1ccc(Cc2cc(-c3ccccc3)on2)cc1	?	-20.6%	.	49.3%	27.2	.
Cc1ccc(NC(=O)COC(=O)/C=C/c2ccc(Br)o2)cc1S(=O)(=O)N(C)C	-23.8%	25.1µM*	.	62.8%	-37.8	.
CCOC(=O)c1ccc(NC(=O)CC2SC(=NC)N(C)C2=O)cc1 (stereo not drawn)	?	-7.0%	.	-5.0%	-19.3	-7.2%
CCOC(=O)Cn1ccc(NC(=O)c2ccc3c(c2)OCO3)n1	0.7%	11.2%	.	8.2%	-1.4	.
Cc1ccnc(SC2CC(=O)N(c3ccc([N+](=O)[O-])cc3)C2=O)n1 (stereo not drawn)	2.4%	22.4µM*	.	6.3%	13.6	.
C(=N\Nc1nc2ccccc2s1)/c1ccc2c(c1)OCO2	19.5%	0.1%	-11.4%	-13.6%	87.5	3.5%
Cc1ccc(/C=C2/C(=O)NC(=O)N(Cc3ccc(F)cc3)C2=O)o1	.	20µM*	.	.	27.9	.
O=C(/C=C/c1ccc(OC(F)F)cc1)Nc1cccc(S(=O)(=O)N2CCOCC2)c1	5.62µM*	-20.8%	-17.8%	?	-75.0*	?
Cc1cc(=O)n(CC(=O)N2CCN(c3ccc(F)cc3)CC2)c2c1c(C)nn2C	.	1.2%	-2.1%	28.2µM*	-30.0	-22.6%
CCCN(C(=O)c1sc2nc3n(c(=O)c2c1C)CCCC3)c1ccccc1C	.	-14.5%	?	-22.9%	-102.0*	13.8%
Cc1ccc(N=c2c([N+](=O)[O-])nn(-c3ccc4c(c3)OCCO4)n2O)c(Cl)c1	.	4.47µM*	.	.	.	.
Cc1ccc(-n2c(C)cc(/C=C3/C(=O)NC(=O)N(Cc4ccco4)C3=O)c2C)cc1	?	-32.7%	-8.2%	-22.2%	-36.7	-7.0%
CCn1nc(C)c(CN2CCC(n3nccc3NC(=O)c3ccccc3OC)CC2)c1C	-24.7%	-27.0%	0.0%	-12.9%	49.3	-10.4%
Cc1nnc2ccc(-c3cccc(C(F)(F)F)c3)nn12	-29.0%	.	-13.1%	-10.2%	-32.0	-14.4%
O=C(Cc1ccc(S(=O)(=O)N2CCOCC2)s1)Nc1cc(C(F)(F)F)ccc1N1CCCC1	?	-0.4%	?	-29.9%	26.6	-9.0%
O=C(NCc1ccc2c(c1)OCO2)c1cc2c(s1)CSC2	2.1%[8.37 µM]	-12.1%	6.9%	8.2%	18.9	-2.4%
COc1cc2c(cc1NC(=O)CSc1nccn1C)oc1ccccc12	2.82µM*	-4.4%	.	55.7%	-5.9	.
